Screens deposited in PubChem by several laboratories.
Most compounds without a hit are left out; they make up all but 32% or so of the library.
CYP2C19 activ: cytochrome P450 2C19 (human) activation; P33261; recombinant CYP2C19, luciferin-H EGE luminescence; hits give high values; 0 = fully inhibited enzyme, 1 = untreated enzyme; AID 1025; 96,000 tested, under 10 active; activation factor at 5 µM;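 active = activation factor of at least 2 at 5 µM in the primary screen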
PostGolgi ctrl: yeast control strain growth, post-Golgi counter-screen. efflux-deficient yeast background strain, growth absorbance A615, 16 h. inhibition, % at 10 µM. 98,000 compounds, 5% hits. AID 738
CYP2C19 inh: blocks human cytochrome P450 2C19. P33261. CYP2C19 Supersomes, luciferin-H EGE luminescence, 30 min. inhibition, % at 5 µM. 96,000 compounds, 21% hits. AID 778;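 active = CYP2C19 inhibition above a set limit at 5 µM in the primary screen, cut at about 50% in these data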
PostGolgi yeast: growth inhibition of a yeast mutant, post-Golgi transport screen; post-Golgi transport phenotypic cell assay; inhibition, % at 10 µM; 98,000 compounds, 0.9% hits; AID 739;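 also: yeast cells grown in 1536-well plates; yeast grown about 18 h at 30C before absorbance read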
CYP2C9 inhib: inhibitors of human CYP2C9 | CYP2C9 Supersomes, luciferin-H conversion, luminescence | inhibition, % at 5 µM | 96,000 compounds, 20% hits;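 active = blocking of liver enzyme CYP2C9 beyond about 50% at 5 µM, limit read from the data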
Target sequence (P11712 whole entry, looked up): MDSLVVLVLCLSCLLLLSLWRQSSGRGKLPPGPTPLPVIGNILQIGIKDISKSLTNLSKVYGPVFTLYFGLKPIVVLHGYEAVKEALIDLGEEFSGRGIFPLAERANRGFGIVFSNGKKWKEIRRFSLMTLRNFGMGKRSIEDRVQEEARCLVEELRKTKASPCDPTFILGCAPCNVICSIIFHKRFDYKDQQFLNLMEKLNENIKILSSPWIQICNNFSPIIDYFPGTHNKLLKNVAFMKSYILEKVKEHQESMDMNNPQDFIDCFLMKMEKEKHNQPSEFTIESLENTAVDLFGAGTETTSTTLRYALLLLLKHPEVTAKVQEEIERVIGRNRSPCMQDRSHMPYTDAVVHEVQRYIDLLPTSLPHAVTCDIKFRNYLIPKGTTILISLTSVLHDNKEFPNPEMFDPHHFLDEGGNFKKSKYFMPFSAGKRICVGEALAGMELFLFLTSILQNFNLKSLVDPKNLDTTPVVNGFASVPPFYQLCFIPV
CYP2C9 activ: increases human cytochrome P450 2C9 activity; AID 1024; activation factor at 5 µM; recombinant CYP2C9, luciferin-H conversion, luminescence; hits give high values; factor 1 = untreated enzyme, 0 = blocked; 96,000 compounds, 1.4% hits;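 active = activation factor of 2 or more for CYP2C9 at a 5 µM dose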
Numbers stand for hits. Rule as the data show it, unless noted: active = inhibition above about 30%; inactive = the rest.

How did CCSc1nnc(NC(=O)C(C)(C(F)(F)F)C(F)(F)F)s1 do in these assays?
CYP2C19 activ: inactive; PostGolgi ctrl: inactive; CYP2C19 inh: inactive; PostGolgi yeast: inactive; CYP2C9 inhib: 75; CYP2C9 activ: inactive

Results for CCOc1cc(-c2nn3cnnc3s2)cc(OCC)c1OCC ?
CYP2C19 activ: inactive; PostGolgi ctrl: inactive; CYP2C19 inh: inactive; PostGolgi yeast: inactive; CYP2C9 inhib: inactive; CYP2C9 activ: inactive

Results for O=C(O)CCc1ccc(-c2ccccc2)n1CC1CCCO1 (stereo not drawn) ?
CYP2C19 activ: inactive; PostGolgi ctrl: inactive; CYP2C19 inh: 64; PostGolgi yeast: inactive; CYP2C9 inhib: inactive; CYP2C9 activ: inactive

What do the screens show for `CCOCCCn1c(=O)c(NC(=O)c2ccc(OCC)cc2)c2n(c1=S)CCCCC2`?
CYP2C19 activ: inactive; PostGolgi ctrl: inactive; CYP2C19 inh: inactive; PostGolgi yeast: inactive; CYP2C9 inhib: inactive; CYP2C9 activ: inactive

How did O=C(CCC1CCCC1)Nc1ccc(Br)cn1 do in these assays?
CYP2C19 activ: inactive; PostGolgi ctrl: inactive; CYP2C19 inh: inactive; PostGolgi yeast: inactive; CYP2C9 inhib: inactive; CYP2C9 activ: inactive

How did Cc1ccccc1-n1c(-c2ccncc2)n[nH]c1=S do in these assays?
CYP2C19 activ: inactive; CYP2C19 inh: 54; CYP2C9 inhib: inactive; CYP2C9 activ: inactive

How did O=C(CCCN1C(=O)CCC1=O)Nc1ccc2c(c1)OCCO2 do in these assays?
CYP2C19 activ: inactive; PostGolgi ctrl: inactive; CYP2C19 inh: inactive; PostGolgi yeast: inactive; CYP2C9 inhib: inactive; CYP2C9 activ: inactive

How did O=C(C1CCCN(Cc2ccncc2)C1)N1CCc2ccccc2C1 (stereo not drawn) do in these assays?
CYP2C19 activ: inactive; PostGolgi ctrl: inactive; CYP2C19 inh: 96; PostGolgi yeast: inactive; CYP2C9 inhib: 67; CYP2C9 activ: inactive

Results for O=C1CC(c2cccc(Cl)c2)C(n2cncn2)C(=O)C1C1NCCc2ccccc21 (stereo not drawn) ?
CYP2C19 activ: inactive; PostGolgi ctrl: inactive; CYP2C19 inh: inactive; PostGolgi yeast: inactive; CYP2C9 inhib: inactive; CYP2C9 activ: inactive

How did CC1=C(C(=O)Nc2ccccc2C)C(c2ccc(C)o2)n2c(s/c(=C/c3ccccc3)c2=O)=N1 (stereo not drawn) do in these assays?
CYP2C19 activ: inactive; PostGolgi ctrl: inactive; CYP2C19 inh: inactive; PostGolgi yeast: inactive; CYP2C9 inhib: inactive; CYP2C9 activ: inactive

How did Cc1ccc(-c2csc(N/N=C/c3ccco3)n2)cc1 do in these assays?
CYP2C19 activ: inactive; PostGolgi ctrl: 34; CYP2C19 inh: inactive; PostGolgi yeast: inactive; CYP2C9 inhib: inactive; CYP2C9 activ: inactive

How did Nn1c(-c2cccs2)nc2sc3c(c2c1=O)CCCC3 do in these assays?
CYP2C19 activ: inactive; PostGolgi ctrl: inactive; CYP2C19 inh: 81.0; PostGolgi yeast: inactive; CYP2C9 inhib: 99.7; CYP2C9 activ: inactive

What do the screens show for `CCCN(CCC)S(=O)(=O)c1ccc(C(=O)Nc2ccc(OCC(=O)N3CCOCC3)cc2)cc1`?
CYP2C19 activ: inactive; PostGolgi ctrl: inactive; CYP2C19 inh: inactive; PostGolgi yeast: inactive; CYP2C9 inhib: 79.6; CYP2C9 activ: inactive

What do the screens show for `CN(CC(CC(=O)Nc1nncs1)c1ccccc1)S(=O)(=O)c1ccc(Br)cc1` (stereo not drawn)?
CYP2C19 activ: inactive; PostGolgi ctrl: inactive; CYP2C19 inh: 94; PostGolgi yeast: inactive; CYP2C9 inhib: 57; CYP2C9 activ: inactive

How did CCN(C(=O)CSc1nc2cc(C(=O)OC)ccc2c(=O)n1Cc1ccco1)c1cccc(C)c1 do in these assays?
CYP2C19 activ: inactive; PostGolgi ctrl: inactive; CYP2C19 inh: 64; PostGolgi yeast: inactive; CYP2C9 inhib: 92; CYP2C9 activ: inactive

Results for O=C(c1cc2ccccn2n1)N1CCN(c2cccc(C(F)(F)F)c2)CC1 ?
CYP2C19 activ: inactive; PostGolgi ctrl: inactive; CYP2C19 inh: inactive; PostGolgi yeast: inactive; CYP2C9 inhib: inactive; CYP2C9 activ: inactive

How did CC(C)Oc1ccc(C(=O)NCc2cccs2)cc1 do in these assays?
CYP2C19 activ: inactive; PostGolgi ctrl: inactive; CYP2C19 inh: 70; PostGolgi yeast: inactive; CYP2C9 inhib: inactive; CYP2C9 activ: inactive

What do the screens show for `CC(=O)N1CCC(=NNS(=O)(=O)c2cccc([N+](=O)[O-])c2)CC1`?
CYP2C19 activ: inactive; PostGolgi ctrl: inactive; CYP2C19 inh: inactive; PostGolgi yeast: inactive; CYP2C9 inhib: inactive; CYP2C9 activ: inactive

How did Cc1nn(-c2ccccc2)c(C)c1NC(=O)COc1ccc2ccccc2c1 do in these assays?
CYP2C19 activ: inactive; PostGolgi ctrl: inactive; CYP2C19 inh: 74; PostGolgi yeast: inactive; CYP2C9 inhib: inactive; CYP2C9 activ: inactive

Results for O=C(COc1ccc(S(=O)(=O)N2CCOCC2)cc1)Nc1ccc2c(c1)OCCO2 ?
CYP2C19 activ: inactive; PostGolgi ctrl: inactive; CYP2C19 inh: inactive; PostGolgi yeast: inactive; CYP2C9 inhib: inactive; CYP2C9 activ: inactive

What do the screens show for `CN=C1CC(C)(C)CC(=O)/C1=C(/O)CCC(=O)NC`?
PostGolgi ctrl: inactive; PostGolgi yeast: inactive

Results for Cc1cc(C)nc(NS(=O)(=O)c2ccc(NC(=O)CCN3C(=O)c4ccccc4C3=O)cc2)n1 ?
CYP2C19 activ: inactive; PostGolgi ctrl: inactive; CYP2C19 inh: inactive; PostGolgi yeast: inactive; CYP2C9 inhib: inactive; CYP2C9 activ: inactive

Results for c1ccc(-c2nc(Sc3ncnc4c3cnn4-c3ccccc3)n[nH]2)cc1 ?
CYP2C19 activ: inactive; PostGolgi ctrl: inactive; CYP2C19 inh: inactive; PostGolgi yeast: inactive; CYP2C9 inhib: inactive; CYP2C9 activ: inactive

Results for CCOC(=O)Cn1c(=NC(=O)CSC(C)=O)sc2ccccc21 ?
CYP2C19 activ: inactive; PostGolgi ctrl: inactive; CYP2C19 inh: inactive; PostGolgi yeast: inactive; CYP2C9 inhib: 81; CYP2C9 activ: inactive

Results for O=C1CC(Cc2ccc(Cl)cc2)C(=O)N1c1ccccn1 (stereo not drawn) ?
CYP2C19 activ: inactive; PostGolgi ctrl: inactive; CYP2C19 inh: inactive; PostGolgi yeast: inactive; CYP2C9 inhib: inactive; CYP2C9 activ: inactive

Results for OCCN(Cc1ccccc1)Cc1ccccc1F ?
CYP2C19 activ: inactive; PostGolgi ctrl: inactive; CYP2C19 inh: 77; PostGolgi yeast: inactive; CYP2C9 inhib: inactive; CYP2C9 activ: inactive

Results for O=C1c2cnc3nc(SCc4ccccc4)nn3c2CC2c3ccccc3CCN12 (stereo not drawn) ?
CYP2C19 activ: inactive; PostGolgi ctrl: 96; CYP2C19 inh: inactive; PostGolgi yeast: 68; CYP2C9 inhib: inactive; CYP2C9 activ: inactive

What do the screens show for `COc1ccc(OCCCCOc2ccccc2Cl)cc1`?
CYP2C19 activ: inactive; PostGolgi ctrl: inactive; CYP2C19 inh: inactive; PostGolgi yeast: inactive; CYP2C9 inhib: inactive; CYP2C9 activ: inactive

How did COc1ccc(NCc2cc3ccccc3[nH]c2=O)cc1 do in these assays?
CYP2C19 activ: inactive; PostGolgi ctrl: inactive; CYP2C19 inh: 82; PostGolgi yeast: inactive; CYP2C9 inhib: inactive; CYP2C9 activ: inactive

How did C=CCn1c(SCC(=O)NCCC2=CCCCC2)nc2ccc(Cl)cc2c1=O do in these assays?
CYP2C19 activ: inactive; PostGolgi ctrl: inactive; CYP2C19 inh: inactive; PostGolgi yeast: inactive; CYP2C9 inhib: 56.3; CYP2C9 activ: inactive
